The whole screen tested about 5,500 compounds, of which about 2,000 (36%) were called active. About 18% were inconclusive and are not listed. Rule as the data show it: active = normalized growth mostly below about 0.91 (no sharp cut-off); inconclusive = no clear call, values can overlap the other calls; inactive = mostly above about 0.92. The list shows a part of the results.
Assay: chemical genetic growth profiling, strain panel (AID 1159580);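 also: tested at 20 µM; growth read once vehicle control cultures reached saturation at 30 °C; 1 = growth at the plate median or of vehicle wells; lower values mean less growth of the strain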
Details: growth OD

Measured: normalized growth

CCCc1cc(=O)[nH]c(=S)[nH]1
inactive: S. cerevisiae deletion strains, locus YJR075W, strain HOC1, active compounds read low 1.02 | S. cerevisiae deletion strains, locus YKL009W, strain mrt4, active compounds read low 0.994 | S. cerevisiae deletion strains, locus YKL068W, active compounds read low 1 | S. cerevisiae deletion strains, locus YKL085W, strain MDH1 (second series), active compounds read low 1 | S. cerevisiae deletion strains, locus YKL085W, strain MDH1, active compounds read low 1 | S. cerevisiae deletion strains, locus YKL160W, strain elf1, active compounds read low 1.03 | S. cerevisiae deletion strains, locus YKL190W, strain CNB1, active compounds read low 1 | S. cerevisiae deletion strains, locus YKR001C, strain vps1, active compounds read low 1 | S. cerevisiae deletion strains, locus YKR026C, strain gcn3, active compounds read low 1.01 | S. cerevisiae deletion strains, locus YKR091W, strain srl3, active compounds read low 1.01 | S. cerevisiae deletion strains, locus YLL001W, strain dnm1, active compounds read low 1.01 | S. cerevisiae deletion strains, locus YLL026W, active compounds read low 1.02 | S. cerevisiae deletion strains, locus YLL041C, strain sdh2, active compounds read low 1.03 | S. cerevisiae deletion strains, locus YLR027C, strain aat2, active compounds read low 1.01 | S. cerevisiae deletion strains, locus YLR039C, strain RIC1, active compounds read low 1.03 | S. cerevisiae deletion strains, locus YLR058C, strain SHM2, active compounds read low 1.02 | S. cerevisiae deletion strains, locus YLR102C, strain apc9, active compounds read low 0.992 | S. cerevisiae deletion strains, locus YLR113W, strain HOG1, active compounds read low 0.989 | S. cerevisiae deletion strains, locus YLR221C, strain rsa3, active compounds read low 1.02 | S. cerevisiae deletion strains, locus YLR258W, strain gsy2, active compounds read low 1.01 | S. cerevisiae deletion strains, locus YLR262C, strain YPT6 (second series), active compounds read low 1.02 | S. cerevisiae deletion strains, locus YLR262C, strain YPT6, active compounds read low 1.04 | S. cerevisiae deletion strains, locus YLR268W, strain sec22, active compounds read low 1.01 | S. cerevisiae deletion strains, locus YLR320W, strain mms22, active compounds read low 1.03 | S. cerevisiae deletion strains, locus YLR330W, strain CHS5, active compounds read low 1.02 | S. cerevisiae deletion strains, locus YLR342W, strain FKS1 (second series), active compounds read low 1 | S. cerevisiae deletion strains, locus YLR342W, strain FKS1, active compounds read low 1.03 | S. cerevisiae deletion strains, locus YLR357W, strain rsc2, active compounds read low 1.05 | S. cerevisiae deletion strains, locus YLR370C, strain arc18, active compounds read low 1.01 | S. cerevisiae deletion strains, locus YLR371W, strain rom2, active compounds read low 0.994 | S. cerevisiae deletion strains, locus YLR384C, strain iki3, active compounds read low 1.03 | S. cerevisiae deletion strains, locus YLR418C, strain cdc73, active compounds read low 1 | S. cerevisiae deletion strains, locus YML016C, strain PPZ1, active compounds read low 1.01 | S. cerevisiae deletion strains, locus YML032C, strain rad52, active compounds read low 0.989 | S. cerevisiae deletion strains, locus YML120C, strain ndi1, active compounds read low 1 | S. cerevisiae deletion strains, locus YML124C, strain tub3, active compounds read low 0.996 | S. cerevisiae deletion strains, locus YMR058W, strain fet3, active compounds read low 1 | S. cerevisiae deletion strains, locus YMR078C, strain ctf18, active compounds read low 1 | S. cerevisiae deletion strains, locus YMR125W, strain sto1, active compounds read low 1.03 | S. cerevisiae deletion strains, locus YMR129W, active compounds read low 1.02 | S. cerevisiae deletion strains, locus YMR205C, strain PFK2, active compounds read low 1.03 | S. cerevisiae deletion strains, locus YMR223W, strain ubp8, active compounds read low 0.974 | S. cerevisiae deletion strains, locus YMR231W, strain pep5, active compounds read low 1.02 | S. cerevisiae deletion strains, locus YMR263W, strain SAP30, active compounds read low 1.02 | S. cerevisiae deletion strains, locus YMR307W, strain GAS1, active compounds read low 1.07 | S. cerevisiae deletion strains, locus YNL067W, strain RPL9B, active compounds read low 1.02 | S. cerevisiae deletion strains, locus YNL071W, strain lat1, active compounds read low 1 | S. cerevisiae deletion strains, locus YNL128W, strain TEP1, active compounds read low 1.02 | S. cerevisiae deletion strains, locus YNL153C, strain GIM3, active compounds read low 1.02 | S. cerevisiae deletion strains, locus YNL183C, strain NPR1, active compounds read low 0.966 | S. cerevisiae deletion strains, locus YNL209W, strain ssb2, active compounds read low 1.02 | S. cerevisiae deletion strains, locus YNL233W, strain BNI4, active compounds read low 1.02 | S. cerevisiae deletion strains, locus YNL248C, strain rpa49, active compounds read low 1.03 | S. cerevisiae deletion strains, locus YNL250W, strain rad50, active compounds read low 0.994 | S. cerevisiae deletion strains, locus YNL271C, strain bni1, active compounds read low 1 | S. cerevisiae deletion strains, locus YNL298W, strain CLA4, active compounds read low 1.01 | S. cerevisiae deletion strains, locus YNL307C, strain MCK1, active compounds read low 0.998 | S. cerevisiae deletion strains, locus YNL322C, strain KRE1 (second series), active compounds read low 1.02 | S. cerevisiae deletion strains, locus YNL322C, strain KRE1, active compounds read low 1.01 | S. cerevisiae deletion strains, locus YNR049C, strain mso1, active compounds read low 1.01 | S. cerevisiae deletion strains, locus YNR052C, strain pop2, active compounds read low 0.991 | S. cerevisiae deletion strains, locus YOL006C, strain TOP1, active compounds read low 1.04 | S. cerevisiae deletion strains, locus YOL012C, strain htz1 0.884 | S. cerevisiae deletion strains, locus YOL147C, strain pex11, active compounds read low 0.996 | S. cerevisiae deletion strains, locus YOR001W, strain rrp6, active compounds read low 1.02 | S. cerevisiae deletion strains, locus YOR061W, strain CKA2, active compounds read low 1.01 | S. cerevisiae deletion strains, locus YOR069W, strain VPS5, active compounds read low 0.999 | S. cerevisiae deletion strains, locus YOR070C, strain gyp1, active compounds read low 1.02 | S. cerevisiae deletion strains, locus YOR080W, strain dia2, active compounds read low 1.03 | S. cerevisiae deletion strains, locus YOR083W, strain WHI5, active compounds read low 0.996 | S. cerevisiae deletion strains, locus YOR106W, strain vam3, active compounds read low 1.02 | S. cerevisiae deletion strains, locus YOR136W, strain idh2, active compounds read low 0.979 | S. cerevisiae deletion strains, locus YOR144C, strain elg1, active compounds read low 0.999 | S. cerevisiae deletion strains, locus YOR184W, strain ser1, active compounds read low 0.98 | S. cerevisiae deletion strains, locus YOR231W, strain MKK1, active compounds read low 0.993 | S. cerevisiae deletion strains, locus YOR265W, strain rbl2, active compounds read low 1.01 | S. cerevisiae deletion strains, locus YOR270C, strain vph1, active compounds read low 1.1 | S. cerevisiae deletion strains, locus YOR290C, strain snf2, active compounds read low 1.03 | S. cerevisiae deletion strains, locus YOR316C, strain cot1, active compounds read low 0.993 | S. cerevisiae deletion strains, locus YPL051W, strain arl3, active compounds read low 1.02 | S. cerevisiae deletion strains, locus YPL055C, strain LGE1, active compounds read low 1.03 | S. cerevisiae deletion strains, locus YPL078C, strain atp4, active compounds read low 1.02 | S. cerevisiae deletion strains, locus YPL106C, strain sse1, active compounds read low 1.04 | S. cerevisiae deletion strains, locus YPL240C, strain hsp82, active compounds read low 1.01 | S. cerevisiae deletion strains, locus YPL256C, strain CLN2, active compounds read low 1.02 | S. cerevisiae deletion strains, locus YPR119W, strain clb2, active compounds read low 0.99 | S. cerevisiae deletion strains, locus YPR141C, strain kar3, active compounds read low 0.992 | S. cerevisiae deletion strains, locus YPR163C, strain tif3, active compounds read low 0.992 | S. cerevisiae deletion strains, locus YPR167C, strain met16, active compounds read low 0.983 | S. cerevisiae deletion strains, strain wtn01, active compounds read low 0.997 | S. cerevisiae strains, strain wild type, active compounds read low 1.01
